DT40 TDP1 no CPT – qHTS for Inhibitors of human tyrosyl-DNA phosphodiesterase 1 (TDP1): qHTS in cells in absence of CPT | DT40 Tdp1-/- hTDP1 cells, no CPT, ATP luminescence, 48 h | hit rate 15% among 420,000 | Potency, µM (highest dose often 46.2 µM), usual class: inhibitors; note: nearly all actives have a fitted effect of over 55% in size
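Growth kinetics read by CellTiter-Glo luminescence after ≥48 hr at 37 °C. Cells: DT40 Tdp1-/- stably carrying human TDP1, 400 per well, compound exposure in the absence of CPT (DMSO vehicle).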
HT1080-NT tox – kills 2HG-producing HT-1080-NT fibrosarcoma cells | HT-1080-NT fibrosarcoma viability, CellTiter-Glo ATP luminescence, 48 h | Potency, µM (highest dose often 46.1 µM), most hits filed as cytotoxic | hit rate 1.6% among 360,000 | AID 686970;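 note: NT is the 2HG producing partner of a matched IDH1 knockdown line; nearly all actives have a fitted effect of over 55% in size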
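Read-out is CellTiter-Glo luminescence after 10 minutes at room temperature, following 48 hours' compound treatment of HT-1080-NT cells (750 cells/well, RPMI, 5% FBS, 37 degrees C).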
ALOX12 inh – blocks human arachidonate 12S-lipoxygenase | P18054 | purified 12hLO, xylenol orange hydroperoxide absorbance | Potency, µM (series often up to 108 µM), most hits filed as inhibitors | hit rate 1.1% among 580,000 | AID 1671190
Target sequence (P18054 whole entry, looked up): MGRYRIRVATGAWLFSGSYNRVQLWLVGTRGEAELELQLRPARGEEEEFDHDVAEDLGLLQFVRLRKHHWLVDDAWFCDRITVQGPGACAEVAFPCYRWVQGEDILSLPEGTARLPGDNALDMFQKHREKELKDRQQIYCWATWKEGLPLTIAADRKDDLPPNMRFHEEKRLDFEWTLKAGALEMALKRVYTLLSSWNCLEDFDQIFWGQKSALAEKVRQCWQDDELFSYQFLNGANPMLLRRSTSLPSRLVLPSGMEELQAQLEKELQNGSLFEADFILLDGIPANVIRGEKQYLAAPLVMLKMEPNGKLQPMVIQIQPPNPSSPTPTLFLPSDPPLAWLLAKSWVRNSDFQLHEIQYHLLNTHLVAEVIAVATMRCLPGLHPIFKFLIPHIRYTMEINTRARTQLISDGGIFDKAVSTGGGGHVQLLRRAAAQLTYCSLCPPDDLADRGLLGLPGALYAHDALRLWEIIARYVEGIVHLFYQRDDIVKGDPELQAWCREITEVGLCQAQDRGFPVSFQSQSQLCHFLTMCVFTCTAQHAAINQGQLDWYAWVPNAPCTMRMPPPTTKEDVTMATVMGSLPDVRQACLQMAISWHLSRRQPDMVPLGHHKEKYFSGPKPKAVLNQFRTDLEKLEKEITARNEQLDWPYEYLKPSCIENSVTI
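Purified human 12hLO at 150 nM in 25 mM Hepes, 0.01% Triton X-100, pH 7.0, preincubated 15 min at room temperature with compound. Reaction started with 40 uM arachidonic acid, 30 min at room temperature. Hydroperoxide measured by Fe-xylenol orange, 573/405 nm absorbance ratio.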
DT40 TDP1 CPT – growth inhibition of DT40 Tdp1-/-;hTDP1 cells with camptothecin (screen for TDP1 inhibitors) | chicken DT40 Tdp1-/-;hTDP1 cells + 20 nM CPT, ATP luminescence, 48 h | hit rate 12% among 420,000 | Potency, µM (titrated, usually from 46.2 µM), usual class: inhibitors; note: nearly all actives have a fitted effect of over 55% in size
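Chicken DT40 Tdp1-/- cells complemented with human TDP1, 400 cells/well, exposed to compounds plus 20 nM camptothecin for at least 48 h at 37 C; viability read as ATP content by CellTiter-Glo luminescence.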
IL-1B inflam inh – inflammasome signaling inhibition, IL-1 beta readout | THP-1 LPS/ATP IL-1B secretion, AlphaLISA, 16 h; active compounds read low | activity change, % at 57.5 µM | hit rate 4.7% among 360,000; in the data active = activity change below about -50%; inconclusive = mostly about -30% to -49%
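THP-1 cells pretreated 1 hr with compounds (up to 57.5 uM final), then stimulated with LPS (250 ng/mL final) plus ATP (1.25 mM final); secreted IL-1B measured by AlphaLISA after 16 hr, decreased signal indicating inhibition.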
HT1080 IDH1KD tx – kills HT-1080 cells with IDH1 knockdown; hit rate 2% among 360,000; Potency, µM (titrated, usually from 46.1 µM), usual class: cytotoxic; AID 686971; HT-1080 IDH1 knockdown viability, ATP luminescence, 48 h
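Knockdown cells (IDH1KD HT-1080) received compounds 2 h after plating at 750 cells/well and were kept 48 h at 37 °C in 5% FBS RPMI. A CellTiter-Glo luminescence read gave % activity for curve fitting.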
A number is an active result; n = inactive; u = inconclusive; x = no result shown; ! = a repeat was not active; [ ] = remark or other dose. Only a selection was taken, and hits are over-represented in it overall. Unless noted, calls come from the whole dose curve; as a rule, active = well fitted curve in the direction sought with a large enough effect; inconclusive = small, poorly fitted or top-dose-only effect, or another doubt; inactive = no such curve, though single readings can be large; an effect the other way counts as inactive or inconclusive.

SMILES	DT40 TDP1 no CPT	HT1080-NT tox	ALOX12 inh	DT40 TDP1 CPT	IL-1B inflam inh	HT1080 IDH1KD tx
Cc1nnc2n1CCC(NC(=O)CCCc1nc3ccccc3s1)CC2 (stereo not drawn)	x	x	n	x	x	x
Cc1cc(Br)ccc1NC(=O)CSc1nc2cc([N+](=O)[O-])ccc2o1	x	x	18µM	x	x	x
Cc1cnc2c(c1SCC(=O)NCc1ccc(F)cc1)c(=O)n(C)c(=O)n2C	n	x	u	n	x	x
O=C(Nc1ccc([N+](=O)[O-])cc1)Nc1ccc2c(c1)OCCO2	14.6µM	n	n	u	-68.0	n
CCOC(=O)C1CCN(C(=O)c2cc(-c3cccc(OC)c3)n[nH]2)CC1	x	x	n	x	x	x
COc1ccc(C(C)NC(=O)c2nn(C)c(=O)c3ccccc23)cc1F (stereo not drawn)	x	x	n	x	x	x
CCOC(=O)C1CCN(c2ncnc3c2cnn3-c2ccc(OC)cc2)CC1	n	n	n	n	n	n
COc1ccc(S(=O)(=O)N2CCN(C(=O)c3ccco3)CC2)cc1C(C)(C)C	u	n	n	u	n	n
CCCCn1c(N)c(N(CC(C)C)C(=O)Cc2ccc(S(=O)(=O)N3CCOCC3)s2)c(=O)[nH]c1=O	n	n	n	n	n	n
CCOC(=O)C1=C(COC(=O)COc2ccc(C#N)cc2)NC(=O)NC1C (stereo not drawn)	16µM	n	u	n	n	n
Cc1occc1C(=O)N1CCN(c2ccccc2)CC1	n	n	n	n	n	n
c1ccc(C[C@H]2CNCCN2CCc2cccc3ccccc23)cc1	10.3µM	n	u	u	n	n
CCCCOP(=O)(OCCCC)C1(NS(=O)(=O)c2ccccc2)C=CC(=O)c2ccccc21 (stereo not drawn)	23µM	21µM	16µM	16µM	n	23µM
CCOc1ccccc1NC(=O)c1ccc(OCC)c([N+](=O)[O-])c1	n	n	n	u	n	n
COc1cccc(Cn2c(=O)n(CC3CCC(C(=O)N4CCOCC4)CC3)c(=O)c3sccc32)c1 (stereo not drawn)	20.6µM	x	n	u	x	x
C[C@@H]1CN([C@H](C)CO)S(=O)(=O)c2ccc(C#Cc3ccccc3)cc2O[C@H]1CN(C)C(=O)Nc1ccc2c(c1)OCO2	16µM	n	n	13µM	u	u
CCn1ccnc1CNc1ccc(-c2nc(-c3ccccc3C)no2)cn1	x	x	n	x	x	x
COc1ccc(C2c3ccc(O)cc3Oc3ncn4nc(-c5ccccn5)nc4c32)cc1 (stereo not drawn)	n	n	n	n	n	u
CC(C)C(c1nnnn1Cc1ccc2c(c1)OCO2)N1CCN(c2ccccc2)CC1 (stereo not drawn)	21µM	n	n	n	n	n
Cc1ccc2nc(SCC(=O)Nc3cccc(S(=O)(=O)N(C)C)c3)[nH]c2c1	16.4µM	n	n	u	n	n
COc1ccc(NC(=O)COc2coc(CN3CCSCC3)cc2=O)cc1	x	x	n	x	x	x
O=C(CN1C(=O)NC(c2ccccc2)(c2ccccc2)C1=O)NCc1ccc(F)cc1	n	n	n	u	-54.6	n
CN1C(=O)c2ccccc2Sc2ccc(NC(=O)NCc3ccccc3Br)cc21	20.6µM	x	n	16.4µM	x	x
CCN(CC)CCCNc1ccc(-c2nnc(-c3ccc(OCC(C)C)cc3)o2)cn1	2.91µM	n	u	2.91µM	-51.0	u
CCOCCCNC(=O)c1ccc(-n2c(-c3ccccc3)cc3c2CCCC3)cc1	8.2µM	x	n	9.2µM	x	x
SMILES	DT40 TDP1 no CPT	HT1080-NT tox	ALOX12 inh	DT40 TDP1 CPT	IL-1B inflam inh	HT1080 IDH1KD tx
Cc1ccc(CN(CC(=O)N/N=C/c2ccccc2[N+](=O)[O-])S(=O)(=O)c2ccc(C)cc2)cc1	u	n	n	u	n	n
Cc1ccc(C)c(Cn2c(=O)n(CCCC(=O)NCc3ccco3)c(=O)c3ccccc32)c1	u	n	n	n	n	n
CCCCC(=O)N1CCCC2CCCCC21 (stereo not drawn)	x	x	n	x	x	x
CC(=O)c1c(C)oc2ccc(N(C(=O)Oc3ccccc3)S(=O)(=O)c3ccccc3)cc12	10µM	x	n	u	x	x
Cc1ccc(S(=O)(=O)NC(CN(C)C)c2ccccc2)c(Br)c1 (stereo not drawn)	x	x	n	x	x	x
CCc1nc2ccc(C(=O)N3CCN(C(=O)c4ccco4)CC3)cn2c1N(C)C(=O)c1cccc(OC)c1	n	n	u	n	n	n
